Assay results from PubChem BioAssay (Tox21).
Results filed as inconclusive are left out. A call without a number means that no potency is given here. Activity calls are given as the source filed them. Unless noted, calls follow the shape of the dose curve; as a rule, active = well fitted curve in the direction sought with a large enough effect in the repeat runs; inconclusive = weak or mixed curves; inactive = no such curve, though single readings can be large; an effect the other way counts as inactive or inconclusive.

Tests used:
[1] = target: Luciferin 4-monooxygenase (Photinus pyralis) (UniProt P08659); assay: qHTS assay to identify small molecule inhibitors of firefly luciferase (AID 1224835); also: nearly all actives have a fitted effect of over 25% in size; also: potency is read from the fitted curve at half-maximal effect
Sequence of Luciferin 4-monooxygenase (Photinus pyralis) (P08659 whole entry, looked up): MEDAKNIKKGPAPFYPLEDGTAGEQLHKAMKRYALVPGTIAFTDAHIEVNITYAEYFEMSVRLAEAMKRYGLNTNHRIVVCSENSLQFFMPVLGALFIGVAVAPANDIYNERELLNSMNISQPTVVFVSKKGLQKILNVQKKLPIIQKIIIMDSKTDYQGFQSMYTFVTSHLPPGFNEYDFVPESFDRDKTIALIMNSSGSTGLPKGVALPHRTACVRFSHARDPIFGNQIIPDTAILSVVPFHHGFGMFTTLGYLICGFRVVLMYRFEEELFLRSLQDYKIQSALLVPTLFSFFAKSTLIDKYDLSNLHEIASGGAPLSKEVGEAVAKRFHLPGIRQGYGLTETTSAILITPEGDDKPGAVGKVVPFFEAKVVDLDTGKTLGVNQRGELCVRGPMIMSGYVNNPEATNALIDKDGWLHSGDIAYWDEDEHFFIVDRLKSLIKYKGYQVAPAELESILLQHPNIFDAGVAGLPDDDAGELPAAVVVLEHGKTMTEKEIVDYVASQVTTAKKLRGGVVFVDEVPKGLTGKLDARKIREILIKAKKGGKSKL
Procedure, shortened: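 Quantitative HTS format; KM concentrations of both substrates. Purified P. pyralis FLuc activity quantified from luminescence images.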

[2] = qHTS assay to identify small molecule agonists of the constitutive androstane receptor (CAR) signaling pathway - cell viability counter screen (AID 1224836); also: nearly all actives have a fitted effect of over 45% in size; also: potency is read from the fitted curve at half-maximal effect
Procedure, shortened: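 Compound titrations (15 concentrations) went onto HepG2-CYP2B6-hCAR cells 4 h after seeding, alongside PK11195 at a final 0.75 uM; a 23 h, 37 C/5% CO2 incubation preceded CellTiter-Fluor viability measurement.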

[3] = target: Nuclear receptor subfamily 1 group I member 3 (Homo sapiens) (UniProt Q14994); assay: qHTS assay to identify small molecule antagonists of the constitutive androstane receptor (CAR) signaling pathway (AID 1224838);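 also: HepG2 cells stably expressing hCAR with CYP2B6 luciferase reporter stimulated by CITCO; nearly all actives have a fitted effect of over 40% in size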; also: potency is read from the fitted curve at half-maximal effect
Sequence of Nuclear receptor subfamily 1 group I member 3 (Homo sapiens) (Q14994 whole entry, looked up): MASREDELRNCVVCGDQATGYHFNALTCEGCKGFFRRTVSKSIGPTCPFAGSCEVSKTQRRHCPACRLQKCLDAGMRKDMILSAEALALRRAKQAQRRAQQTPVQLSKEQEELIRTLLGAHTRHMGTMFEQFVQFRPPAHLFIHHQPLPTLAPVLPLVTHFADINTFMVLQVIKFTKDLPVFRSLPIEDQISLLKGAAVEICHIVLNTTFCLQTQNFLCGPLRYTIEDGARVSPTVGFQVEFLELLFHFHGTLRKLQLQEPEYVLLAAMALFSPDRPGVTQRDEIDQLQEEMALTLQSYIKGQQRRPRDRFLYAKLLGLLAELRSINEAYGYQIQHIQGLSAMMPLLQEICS
Procedure, shortened: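 Cell line: HepG2 double-stable for hCAR and CYP2B6-2.2kb reporter. Agonist: CITCO, 50 nM final. Compounds: 15 concentrations, 24 h, 37 C. Detection: ONE-Glo luminescence.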

[4] = target: Nuclear receptor subfamily 1 group I member 3 (Homo sapiens) (UniProt Q14994); assay: qHTS assay to identify small molecule agonists of the constitutive androstane receptor (CAR) signaling pathway (AID 1224839); also: nearly all actives have a fitted effect of over 15% in size; also: potency is read from the fitted curve at half-maximal effect;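 as to activation: HepG2 cells stably carrying human CAR and a CYP2B6 luciferase reporter; series mostly up to about 92 µM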
Procedure, shortened: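 In this screen, CAR-driven CYP2B6 promoter activity is measured by luminescence in HepG2-CYP2B6-hCAR cells after 24 h with test compounds and 0.75 uM PK11195 (final concentration).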

[5] = qHTS assay to identify small molecule antagonists of the estrogen related receptor signaling pathway with the pleiotropic PPARgamma coactivator (PGC) from Tox21 10K library - cell viability counter screen (AID 1224840; active = well fitted cell-killing curve with a large enough effect in the repeat runs, not every such curve was filed as active; also: nearly all actives have a fitted effect of over 40% in size; also: potency is read from the fitted curve at half-maximal effect)
Procedure, shortened: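 Following seeding of 2,000 PGC/ERR cells/well and 6 hours' incubation, test compounds were delivered in DMSO. The plates then sat 17.5 hours at 37 C before a fluorogenic live-cell protease reagent (CellTiter-Fluor) was read after 30 min.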

[6] = qHTS assay to identify small molecule antagonists of the estrogen related receptor signaling pathway with the pleiotropic PPARgamma coactivator (PGC) from Tox21 10K library (AID 1224841; call rule not given here; also: actives are mostly falling curves and most rising ones were filed inactive; nearly all actives have a fitted effect of over 50% in size; also: potency is read from the fitted curve at half-maximal effect)
Procedure, shortened: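 qHTS antagonist format: PGC/ERR cells, 2k/well, compound in DMSO by pin transfer after 6 h attachment, 18 h treatment at 37 C, One-Glo luminescence read at 30 min.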

[7] = qHTS assay to identify small molecule agonists of the estrogen related receptor signaling pathway with the pleiotropic PPARgamma coactivator (PGC) from Tox21 10K library (AID 1224842); also: nearly all actives have a fitted effect of over 15% in size
Procedure, shortened: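 PGC/ERR reporter cells (NTP line) were seeded 2,000 per well, rested 6 h at 37 C/5% CO2, then pin-dosed with compounds in DMSO for 18 h at 37 C; luciferase read by One-Glo luminescence after 30 min at room temperature.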

[8] = target: Thyrotropin receptor (Homo sapiens) (UniProt P16473); assay: qHTS assay to identify small molecule agonists of the thyroid stimulating hormone receptor (TSHR) signaling pathway (AID 1224843; calls by dose curve; also: nearly all actives have a fitted effect of over 45% in size; also: potency is read from the fitted curve at half-maximal effect)
Sequence of Thyrotropin receptor (Homo sapiens) (P16473 whole entry, looked up): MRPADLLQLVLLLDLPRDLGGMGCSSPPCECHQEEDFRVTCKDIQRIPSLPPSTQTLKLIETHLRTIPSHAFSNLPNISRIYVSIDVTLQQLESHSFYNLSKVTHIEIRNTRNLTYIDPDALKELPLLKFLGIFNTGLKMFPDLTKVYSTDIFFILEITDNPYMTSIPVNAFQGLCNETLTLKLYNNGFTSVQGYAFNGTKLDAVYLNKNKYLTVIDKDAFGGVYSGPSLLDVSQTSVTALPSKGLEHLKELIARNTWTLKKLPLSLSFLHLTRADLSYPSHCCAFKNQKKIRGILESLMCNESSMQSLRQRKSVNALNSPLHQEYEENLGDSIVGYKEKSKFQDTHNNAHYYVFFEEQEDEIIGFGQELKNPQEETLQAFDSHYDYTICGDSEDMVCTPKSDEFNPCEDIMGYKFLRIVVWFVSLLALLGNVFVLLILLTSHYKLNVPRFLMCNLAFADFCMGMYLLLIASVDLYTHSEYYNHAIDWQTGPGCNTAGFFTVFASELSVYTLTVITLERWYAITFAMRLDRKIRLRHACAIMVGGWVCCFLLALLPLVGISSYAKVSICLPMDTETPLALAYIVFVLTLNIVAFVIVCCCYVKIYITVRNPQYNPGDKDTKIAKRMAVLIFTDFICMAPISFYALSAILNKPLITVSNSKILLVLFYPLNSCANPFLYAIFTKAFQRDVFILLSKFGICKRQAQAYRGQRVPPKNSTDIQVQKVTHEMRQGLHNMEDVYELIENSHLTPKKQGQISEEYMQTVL
Procedure, shortened: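 Cell line HEK293 with TSHR; density 800/well. Exposure 30 min RT. Readout HTRF cAMP (cAMP-d2/anti-cAMP-cryptate), 1 h RT before reading.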

[9] = qHTS assay to identify small molecule agonists of the hypoxia (HIF-1) signaling pathway - cell viability counter screen (AID 1224844; calls by dose curve; also: nearly all actives have a fitted effect of over 50% in size; also: potency is read from the fitted curve at half-maximal effect)
Procedure, shortened: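 Cells (HRE-bla ME-180, 2,000 per well) sat 5 hrs at 37C, got compound for 17 hrs, were read for CCF4-AM FRET, and were finally lysed with CellTiter-Glo for a 30 min room-temperature luminescence read.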

[10] = qHTS assay to identify small molecule agonists of the hypoxia (HIF-1) signaling pathway (AID 1224846; active = well fitted activation curve with a large enough effect in the signal ratio in the repeat runs, not every such curve was filed as active; the % refers to the signal ratio)
Procedure, shortened: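 A low-serum medium (0.5% dialyzed FBS) holding 2,000 HRE-bla ME-180 cells per well is preincubated for 5 hrs, dosed with compounds by pintool, and kept a further 17 hrs at 37C, 5% CO2 before CCF4-AM FRET detection of beta-lactamase.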

[11] = qHTS assay to identify small molecule agonists of H2AX - cell viability counter screen (AID 1224847; calls by dose curve; also: nearly all actives have a fitted effect of over 30% in size; also: potency is read from the fitted curve at half-maximal effect)
Procedure, shortened: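 Read-out: CellTiter-Glo luminescence, 30 min RT. Cells: wild-type CHO-K1, 1000/well, 10% FBS, plated overnight at 37C. Treatment: 15 concentrations, 3 hr, 37C, 0.76% DMSO.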

[12] = qHTS assay to identify small molecule antagonists of the estrogen related receptor (ERR) signaling pathway from Tox21 library (AID 1224848); also: potency is read from the fitted curve at half-maximal effect; nearly all actives have a fitted effect of over 50% in size
Procedure, shortened: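 Screening used an ERR reporter line supplied by NTP, exposed for 18 h at 37 C to library compounds delivered in DMSO. Signal was luciferase luminescence developed with ONE-Glo at room temperature for 30 min.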

[13] = qHTS assay to identify small molecule antagonists of the constitutive androstane receptor (CAR) signaling pathway - cell viability counter screen (AID 1224837); also: nearly all actives have a fitted effect of over 45% in size; also: potency is read from the fitted curve at half-maximal effect
Procedure, shortened: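 Counter screen run in HepG2-CYP2B6-hCAR cells: 4 hr settle, compound titration (15 concentrations) with 50 nM CITCO, 23 hr at 37 C/5% CO2, CellTiter-Fluor fluorescence.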

[14] = qHTS assay to identify small molecule agonists of H2AX (AID 1224845; active = well fitted activation curve with a large enough effect in the signal ratio in the repeat runs, not every such curve was filed as active; the % refers to the signal ratio)
Procedure, shortened: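 Wild-type CHO-K1 cells plated overnight, then exposed 3 hr at 37C to compounds at 15 concentrations (0.76% DMSO). Lysed, then HTRF anti-pH2AX(S139)-cryptate/anti-H2AX-d2 detection after 24 hr at room temperature; emissions 665 and 620 nm.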

SMILES | Potency [1] | Potency [2] | Potency [3] | Potency [4] | Potency [5] | Potency [6] | Potency [7] | Potency [8] | Potency [9] | Potency [10] | Potency [11] | Potency [12] | Potency [13] | Potency [14]
S=C1NC=NC2N=CNC12 (stereo unspecified) | inactive | inactive | 6.11 µM (active) | inactive | inactive | 0.486 µM (active) | inactive | inactive | inactive | inactive | 3.19 µM (active) | 19.3 µM (active) |  | 
CCC(C)(C)c1ccc(CC(C)CN2C[C@@H](C)O[C@@H](C)C2)cc1 (stereo partly specified) | inactive | inactive | inactive | inactive | inactive | inactive | inactive |  | 23.9 µM (active) |  | 55.2 µM (active) |  | inactive | 
COc1cc(OC)nc(NC(=O)NS(=O)(=O)Nc2ccccc2C(=O)N(C)C)n1 | inactive | inactive | inactive | inactive | inactive | inactive | inactive | inactive | inactive | inactive | inactive |  |  | inactive
CC(C)(C)c1ccc(OC2CCCCC2O)cc1 (stereo unspecified) | 31.7 µM (active) | inactive | inactive | 27.3 µM (active) | inactive |  |  | inactive | inactive | inactive | 71.3 µM (active) |  | inactive | inactive
Nc1ccc(N)c([N+](=O)[O-])c1 | 35.6 µM (active) |  |  |  |  |  |  |  |  |  |  |  |  | 
ClC(c1ccccc1)(c1ccccc1)c1ccccc1 | inactive | inactive | inactive | 21.7 µM (active) | inactive |  |  |  | inactive | inactive | inactive |  | inactive | inactive
Cc1ccc(N=Nc2c(O)ccc3ccccc23)c(C)c1 | 13.8 µM (active) | inactive | inactive | 8.41 µM (active) |  |  |  | inactive | 21.3 µM (active) | inactive | inactive |  |  | inactive
CO[Si](OC)(c1ccccc1)c1ccccc1 | inactive | inactive |  | inactive |  |  | inactive | inactive |  |  | inactive |  | inactive | 
CN1CCN(c2ccccc2/C=C2\SCCN(c3ccc(Cl)c(Cl)c3)C2=O)CC1 | inactive | 43.3 µM (active) | inactive | inactive | 48.6 µM (active) |  | inactive |  | 49 µM (active) |  | 50.5 µM (active) |  | 24.3 µM (active) | 
CC(=O)CC(N)=O | inactive | inactive |  |  | inactive |  |  |  | inactive | inactive | inactive |  | inactive | 
CCN(CCC#N)c1ccc(N=Nc2ccc([N+](=O)[O-])cc2)cc1 | inactive | inactive | inactive | 13.7 µM (active) | inactive | inactive |  | inactive | inactive | inactive |  |  | inactive | inactive
Cc1ccc2sc3cccc(C)c3c2c1 | inactive | inactive | inactive | 27.3 µM (active) | inactive |  |  | inactive | inactive | inactive | inactive |  | inactive | inactive
O[Si](c1ccccc1)(c1ccccc1)c1ccccc1 | inactive | inactive | inactive | 30.6 µM (active) |  | 68.6 µM (active) | inactive | 48.6 µM (active) | inactive | inactive | 101 µM (active) |  | inactive | inactive
Nc1ccc(F)c([N+](=O)[O-])c1 | inactive | inactive | inactive | inactive | inactive | 30.6 µM (active) | inactive | inactive | inactive | inactive | inactive | 34.4 µM (active) | inactive | inactive
C=C1CC[C@H]2O[C@]2(C)CC[C@@H]2[C@@H]1CC2(C)C | inactive | inactive | inactive | inactive | inactive | inactive | inactive | inactive | inactive | inactive | inactive |  | inactive | inactive
COc1ccc2ccccc2c1 | inactive |  |  |  |  |  |  |  |  |  |  |  |  | 
CCSCC | inactive | inactive |  |  |  |  |  |  | inactive | inactive | inactive |  | inactive | 
